According to the supplement of paper PMC8728848:
The full list was thinned out, with the strongest signals kept by preference.

Legend:
Experiment in all cases: glycan array binding signal (z-score within array); higher = stronger binding
Conditions in all cases: glycan notation: IUPAC condensed, linker removed
[1] = target: Fuc(a1-2)Gal(b1-3)GalNAc(b1-3)Gal(a1-4)Gal(b1-4)Glc
Summary of the method: (§1)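 The binding signal is a Z-score computed within each array. Data were drawn from 3228 arrays in the Consortium for Functional Glycomics database, restricted to those with a known protein sequence. Scores were averaged over arrays of the same protein sequence at different concentrations or buffers, and over linkers, and negative values can be taken as non-binding.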

[2] = target: Fuc(a1-2)Gal(b1-4)GlcNAc(b1-3)[Fuc(a1-3)[Gal(b1-4)]GlcNAc(b1-6)]Gal(b1-4)Glc
Summary of the method: as §1

[3] = target: Fuc(a1-2)Gal(b1-4)[Fuc(a1-3)]GlcNAc(b1-2)Man(a1-3)[Fuc(a1-2)Gal(b1-4)[Fuc(a1-3)]GlcNAc(b1-2)Man(a1-6)]Man(b1-4)GlcNAc(b1-4)[Fuc(a1-6)]GlcNAc
Summary of the method: as §1

[4] = target: Fuc(a1-2)Gal(b1-4)[Fuc(a1-3)]GlcNAc(b1-3)GalNAc
Summary of the method: as §1

[5] = target: Fuc(a1-2)[Gal(a1-3)]Gal
Summary of the method: as §1

[6] = target: Fuc(a1-2)[Gal(a1-3)]Gal(b1-3)GlcNAc
Summary of the method: as §1

[7] = target: Fuc(a1-2)[Gal(a1-3)]Gal(b1-4)GlcNAc(b1-3)[Fuc(a1-2)[Gal(a1-3)]Gal(b1-4)GlcNAc(b1-6)]GalNAc
Summary of the method: as §1

[8] = target: Fuc(a1-2)[GalNAc(a1-3)]Gal(b1-3)GlcNAc(b1-3)GalNAc
Summary of the method: as §1

[9] = target: Fuc(a1-2)[GalNAc(a1-3)]Gal(b1-4)GlcNAc(b1-2)Man
Summary of the method: as §1

[10] = target: Fuc(a1-2)[GalNAc(a1-3)]Gal(b1-4)[Fuc(a1-3)]GlcNAc(b1-3)GalNAc
Summary of the method: as §1

[11] = target: Fuc(a1-3)[GalNAc(b1-4)]GlcNAc
Summary of the method: as §1

[12] = target: Fuc(a1-4)GlcNAc
Summary of the method: as §1

[13] = target: Gal(a1-3)Gal
Summary of the method: as §1

[14] = target: Gal(a1-3)Gal(b1-3)GlcNAc
Summary of the method: as §1

[15] = target: Gal(a1-3)[Gal(a1-4)]Gal(b1-4)GlcNAc
Summary of the method: as §1

[16] = target: Gal(b1-3)GalNAc
Summary of the method: as §1

[17] = target: Gal(b1-3)GlcNAc(b1-3)Gal(b1-4)GlcNAc
Summary of the method: as §1

[18] = target: Gal(b1-4)GlcNAc(b1-2)[Gal(b1-4)GlcNAc(b1-6)]Man(a1-6)[GlcNAc(b1-4)][Gal(b1-4)GlcNAc(b1-2)Man(a1-3)]Man(b1-4)GlcNAc(b1-4)GlcNAc
Summary of the method: as §1

[19] = target: Gal(b1-4)GlcNAc(b1-3)Gal(b1-4)GlcNAc(b1-3)Gal(b1-4)GlcNAc(b1-3)Gal(b1-4)GlcNAc(b1-2)[Gal(b1-4)GlcNAc(b1-3)Gal(b1-4)GlcNAc(b1-3)Gal(b1-4)GlcNAc(b1-3)Gal(b1-4)GlcNAc(b1-6)]Man(a1-6)[Gal(b1-4)GlcNAc(b1-3)Gal(b1-4)GlcNAc(b1-3)Gal(b1-4)GlcNAc(b1-3)Gal(b1-4)GlcNAc(b1-2)Man(a1-3)]Man(b1-4)GlcNAc(b1-4)[Fuc(a1-6)]GlcNAc
Summary of the method: as §1

[20] = target: Gal(b1-4)GlcNAc(b1-3)Gal(b1-4)GlcNAc(b1-3)Gal(b1-4)GlcNAc(b1-3)Gal(b1-4)GlcNAc(b1-3)Gal(b1-4)GlcNAc(b1-3)Gal(b1-4)GlcNAc(b1-2)Man(a1-3)[Gal(b1-4)GlcNAc(b1-3)Gal(b1-4)GlcNAc(b1-3)Gal(b1-4)GlcNAc(b1-3)Gal(b1-4)GlcNAc(b1-3)Gal(b1-4)GlcNAc(b1-3)Gal(b1-4)GlcNAc(b1-2)Man(a1-6)]Man(b1-4)GlcNAc(b1-4)GlcNAc
Summary of the method: as §1

[21] = target: Gal(b1-4)GlcNAc(b1-6)GalNAc
Summary of the method: as §1

[22] = target: Gal(b1-4)GlcNAc(b1-6)[Gal(b1-3)]GalNAc
Summary of the method: as §1

[23] = target: Gal3S(b1-3)[Fuc(a1-4)]GlcNAc
Summary of the method: as §1

[24] = target: Gal3S(b1-4)[Fuc(a1-3)]Glc6S
Summary of the method: as §1

[25] = target: GalNAc(b1-3)Gal(a1-4)Gal(b1-4)GlcNAc(b1-3)Gal(b1-4)Glc
Summary of the method: as §1

[26] = target: GalNAc(b1-3)Gal(a1-6)Gal(b1-4)Glc
Summary of the method: as §1

[27] = target: GalNAc(b1-3)GlcNAc
Summary of the method: as §1

[28] = target: GalNAc(b1-4)GlcNAc
Summary of the method: as §1

[29] = target: GlcNAc(b1-2)Gal(b1-3)GalNAc
Summary of the method: as §1

[30] = target: GlcNAc(b1-2)[GlcNAc(b1-4)]Man(a1-3)[GlcNAc(b1-2)Man(a1-6)]Man(b1-4)GlcNAc(b1-4)GlcNAc
Summary of the method: as §1

[31] = target: GlcNAc(b1-2)[GlcNAc(b1-4)]Man(a1-3)[GlcNAc(b1-4)][GlcNAc(b1-2)Man(a1-6)]Man(b1-4)GlcNAc(b1-4)GlcNAc
Summary of the method: as §1

[32] = target: GlcNAc(b1-3)Gal(b1-4)GlcNAc(b1-3)Gal(b1-4)GlcNAc(b1-2)Man(a1-3)[GlcNAc(b1-3)Gal(b1-4)GlcNAc(b1-3)Gal(b1-4)GlcNAc(b1-2)Man(a1-6)]Man(b1-4)GlcNAc(b1-4)GlcNAc
Summary of the method: as §1

[33] = target: GlcNAc(b1-4)Gal(b1-4)GlcNAc
Summary of the method: as §1

[34] = target: Man(a1-3)[Man(a1-6)]Man(b1-4)GlcNAc(b1-4)[Fuc(a1-6)]GlcNAc
Summary of the method: as §1

[35] = target: Neu5Ac(a2-3)Gal(b1-3)GlcNAc(b1-3)GalNAc
Summary of the method: as §1

[36] = target: Neu5Ac(a2-3)Gal(b1-4)GlcNAc(b1-2)[Neu5Ac(a2-3)Gal(b1-4)GlcNAc(b1-6)]Man(a1-6)[Neu5Ac(a2-3)Gal(b1-4)GlcNAc(b1-2)Man(a1-3)]Man(b1-4)GlcNAc(b1-4)GlcNAc
Summary of the method: as §1

[37] = target: Neu5Ac(a2-3)Gal(b1-4)GlcNAc(b1-3)Gal
Summary of the method: as §1

[38] = target: Neu5Ac(a2-3)Gal(b1-4)GlcNAc(b1-3)[Neu5Ac(a2-3)Gal(b1-4)GlcNAc(b1-6)]GalNAc
Summary of the method: as §1

[39] = target: Neu5Ac(a2-3)Gal(b1-4)[Fuc(a1-3)]GlcNAc(b1-3)GalNAc
Summary of the method: as §1

[40] = target: Neu5Ac(a2-3)Gal(b1-4)[Fuc(a1-3)]GlcNAc(b1-6)[Neu5Ac(a2-3)Gal(b1-3)]GalNAc
Summary of the method: as §1

[41] = target: Neu5Ac(a2-6)Gal(b1-4)GlcNAc(b1-3)Gal(b1-4)GlcNAc
Summary of the method: as §1

[42] = target: Neu5Ac(a2-6)Gal(b1-4)GlcNAc(b1-3)Gal(b1-4)GlcNAc(b1-3)[Neu5Ac(a2-6)Gal(b1-4)GlcNAc(b1-3)Gal(b1-4)GlcNAc(b1-6)]GalNAc
Summary of the method: as §1

[43] = target: Neu5Ac(a2-8)Neu5Ac(a2-3)[GalNAc(b1-4)]Gal(b1-4)Glc
Summary of the method: as §1

[44] = target: Neu5Ac(a2-8)Neu5Ac(a2-8)Neu5Ac(a2-3)[Gal(b1-3)GalNAc(b1-4)]Gal(b1-4)Glc
Summary of the method: as §1

[45] = target: Neu5Gc(a2-3)Gal(b1-4)[Fuc(a1-3)]GlcNAc
Summary of the method: as §1

B1: AT5G24760(45) (Arabidopsis thaliana), Q8LEB2 (protein)
chain: MSASSSSFEQPQVITCNAAVAWRAGEPLVMEEVEVSPPQPLEIRIKVVCTSLCRSDLSAWESQSLLPRIFGHEAAGIVESIGEGVTEFEKGDHVLAVFTGECGSCRHCISGKSNMCQVLGMERKGLMHSDQKTRFSIKGKPVYHYCAVSSFSEYTVVHSGCAVKVDPLAPLHKICLLSCGVAAGLGAAWNVADVQKGSSVVIFGLGTVGLSVAQGAKLRGAAQILGVDINPAKAEQAKTFGVTDFINSNDLSEPIPQVIKRMTGGGADFSFECVGDTGIATTALQSCSDGWGMTVTLGVPKAKPEVSAHYGLFLSGKSLKGTLFGGWKPKSDLPSLIDKYMNKEIMIDEFITHNLSFDEINKAFVLMREGKCLRCVLHMPK
Which “glycan array binding signal (z-score)” value [1] does the source give for B1 here?
The value was -0.051.

And the “glycan array binding signal (z-score)” value [2]?
Its value is 0.166.

What about the “glycan array binding signal (z-score)” value [3] of the same binder?
The value was 0.395.

And the “glycan array binding signal (z-score)” value [4]?
Its value is 4.6.

What about the “glycan array binding signal (z-score)” value [5] of the same binder?
The value was 0.984.

And the “glycan array binding signal (z-score)” value [6]?
The value was -0.224.

What about the “glycan array binding signal (z-score)” value [7] of the same binder?
The value was 0.627.

What about the “glycan array binding signal (z-score)” value [8] of the same binder?
Its value is 3.83.

And the “glycan array binding signal (z-score)” value [9]?
The value was -0.179.

What about the “glycan array binding signal (z-score)” value [10] of the same binder?
The value was 6.82.

And the “glycan array binding signal (z-score)” value [11]?
Its value is 1.18.

What about the “glycan array binding signal (z-score)” value [12] of the same binder?
The value was 1.12.

And the “glycan array binding signal (z-score)” value [13]?
The value was 0.612.

What about the “glycan array binding signal (z-score)” value [14] of the same binder?
Its value is 7.36.

What about the “glycan array binding signal (z-score)” value [15] of the same binder?
The value was 6.01.

And the “glycan array binding signal (z-score)” value [16]?
The value was 0.106.

And the “glycan array binding signal (z-score)” value [17]?
The value was -0.138.

And the “glycan array binding signal (z-score)” value [18]?
Its value is -1.03.

And the “glycan array binding signal (z-score)” value [19]?
The value was -0.779.

What about the “glycan array binding signal (z-score)” value [20] of the same binder?
The value was -0.887.

What about the “glycan array binding signal (z-score)” value [21] of the same binder?
Its value is 1.23.

And the “glycan array binding signal (z-score)” value [22]?
Its value is -0.485.

What about the “glycan array binding signal (z-score)” value [23] of the same binder?
The value was 0.437.

And the “glycan array binding signal (z-score)” value [24]?
Its value is 2.68.

What about the “glycan array binding signal (z-score)” value [25] of the same binder?
Its value is -0.632.

What about the “glycan array binding signal (z-score)” value [26] of the same binder?
Its value is -0.337.

What about the “glycan array binding signal (z-score)” value [27] of the same binder?
The value was 0.645.

And the “glycan array binding signal (z-score)” value [28]?
Its value is 3.23.

And the “glycan array binding signal (z-score)” value [29]?
The value was 2.61.

What about the “glycan array binding signal (z-score)” value [30] of the same binder?
The value was 1.01.

What about the “glycan array binding signal (z-score)” value [31] of the same binder?
Its value is -0.932.

What about the “glycan array binding signal (z-score)” value [32] of the same binder?
Its value is 1.14.

And the “glycan array binding signal (z-score)” value [33]?
Its value is 2.53.

And the “glycan array binding signal (z-score)” value [34]?
The value was -0.202.

What about the “glycan array binding signal (z-score)” value [35] of the same binder?
The value was -0.553.

What about the “glycan array binding signal (z-score)” value [36] of the same binder?
The value was -0.601.

And the “glycan array binding signal (z-score)” value [37]?
The value was -0.951.

And the “glycan array binding signal (z-score)” value [38]?
The value was -1.2.

What about the “glycan array binding signal (z-score)” value [39] of the same binder?
The value was 3.17.

What about the “glycan array binding signal (z-score)” value [40] of the same binder?
The value was 2.76.

And the “glycan array binding signal (z-score)” value [41]?
The value was -0.877.

And the “glycan array binding signal (z-score)” value [42]?
Its value is -0.602.

What about the “glycan array binding signal (z-score)” value [43] of the same binder?
Its value is -0.388.

And the “glycan array binding signal (z-score)” value [44]?
Its value is 0.125.

And the “glycan array binding signal (z-score)” value [45]?
The value was -0.203.
